Experiment [1] can be described thus: NCI Yeast Anticancer Drug Screen. Data for the rad50 strain (AID 155).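 Further: 0% = growth of vehicle-only cultures of the same strain.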 To be noted: S. cerevisiae rad50 strain growth inhibition; at 50.0 µM; active compounds read high. The method, boiled down: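 Vehicle-treated cultures provide the reference for the growth inhibition reported for compound-exposed, repair-deficient yeast.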
The nature of experiment [2]: NCI Yeast Anticancer Drug Screen. Data for the mec2-1 strain (AID 157). The settings on record: S. cerevisiae mec2-1 strain, at 50.0 µM, active compounds read high. The procedure, abridged:
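Each compound was tested on mec2-1 yeast, a strain altered in DNA damage repair or cell cycle control. Growth inhibition is reported relative to vehicle.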

The nature of experiment [3]: NCI Yeast Anticancer Drug Screen. Data for the sgs1 mgt1 strain (AID 161).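 Further: 0% = growth of cultures given vehicle only.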 The settings on record: S. cerevisiae sgs1 mgt1 strain, at 50.0 µM, active compounds read high. The method, boiled down: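 Read-out: growth inhibition vs vehicle controls. Cells: mutant yeast strain deficient in DNA damage repair.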
A short description of experiment [4]: NCI Yeast Anticancer Drug Screen. Data for the cln2 rad14 strain (AID 165).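 Further: 0% = growth equal to vehicle treated cultures.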 To be noted: S. cerevisiae cln2 rad14 strain, at 50.0 µM, active compounds read high. The method, boiled down:
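Test compounds were added to cln2 rad14 yeast cultures; inhibition of growth was then determined by comparison with vehicle treatment.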

The nature of experiment [5]: NCI Yeast Anticancer Drug Screen. Data for the bub3 strain (AID 167). To be noted: S. cerevisiae bub3 mutant strain, at 50.0 µM, active compounds read high. The method, boiled down:
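Mutant yeast screening strain plus compound; vehicle-treated cultures serve as the 0% inhibition reference.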

A short description of experiment [6]: NCI Yeast Anticancer Drug Screen. Data for the mlh1 rad18 strain (AID 175). To be noted: S. cerevisiae mlh1 rad18 strain growth inhibition; at 50.0 µM; active compounds read high. The procedure, abridged: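 Inhibition values reflect reduced growth of mutant yeast versus vehicle-treated controls following compound exposure; the mutations affect DNA damage repair.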

The structures appear in SMILES notation. The panel holds about 79,000 compounds, 15% with a hit somewhere; the sample as a whole holds those more often. Unmarked numbers belong to inactive results. Active and inactive are the calls of the source. No stated cut-off is given here; in the data, active means growth inhibition above about 70%; inactive means the rest.

With `O=NO.O=NO.[NH-]C1CCCCC1[NH-].[Pd+2]` (stereo not given), the growth inhibition in experiment [1] was -11.2%; in experiment [2], 13.1%; in experiment [3] it was 15.2%; in experiment [4], 21.2%; in experiment [5], 9.05%; in experiment [6] it was -0.3%.
In the case of `CCC[CH2][Sn]([CH3])([CH3])[CH2]CC[N+](C)(C)C`, the growth inhibition in experiment [1] was 21.3%; in experiment [2] it was 5.55%; in experiment [3] it was 16.9%; in experiment [4], 45%; in experiment [5], 10.8%; in experiment [6], 13.5%.
Turning to `CNCCc1c[nH]c2ccc(O)cc12`, the growth inhibition in experiment [1] is -2.15%; in experiment [2] it was -8.6%; in experiment [3] it was -1.35%; in experiment [4], -39.5%; in experiment [5], 18.9%; in experiment [6], -10.7%.
On to `Cn1c(=O)c2ncnnc2n(C)c1=O`, for which the growth inhibition in experiment [1] is 31.6%; in experiment [2], 22.9%; in experiment [3] it was 27.9%; in experiment [4] it was 0.5%; in experiment [5], 36.8%; in experiment [6] it was 45.1%.
As to `C(=Nc1ccccc1)C1CCCC[N-]1.C(=Nc1ccccc1)C1CCCC[N-]1.[Cu+2].[O-][Cl+3]([O-])([O-])O` (stereo not given), the growth inhibition in experiment [1] was 90.5% (active); in experiment [2] it was 83.6% (active); in experiment [3], 65%; in experiment [4], 92.5% (active); in experiment [5], 74.2% (active); in experiment [6], 88% (active).
With `C[C@H]1CC(=O)C[C@@H]2CC[C@@H]3[C@H](CC[C@]4(C)C(OC(=O)c5cccc6c(=O)c7ccccc7[nH]c56)CC[C@@H]34)[C@]21C` (stereo not given in full), the growth inhibition in experiment [1] was 42.4%; in experiment [2], 22%; in experiment [3] it was 45.6%; in experiment [4] it was 41.9%; in experiment [5], 5.2%; in experiment [6] it was 40.9%.
In the case of `Cc1ccc(N)c(C)c1`, the growth inhibition was -2.05% in experiment [1]; -5.65% in experiment [2]; -1.5% in experiment [3]; -3.8% in experiment [4]; 3.2% in experiment [5]; -13.2% in experiment [6].
In the case of `CC(=O)OCC1OC(OC(C)=O)C(N(CCCl)CCCl)C(OC(C)=O)C1OC(C)=O` (stereo not given), the growth inhibition was 2.2% in experiment [1]; 7% in experiment [2]; 6.75% in experiment [3]; 23.9% in experiment [4]; -2.25% in experiment [5]; -33.6% in experiment [6].
On to `CC1(C)N=C(N)N=C(N)N1c1cccc(CCC(=O)Nc2ccc[n+](Cc3ccc(S(=O)(=O)F)cc3)c2)c1`, for which the growth inhibition was -1.3% in experiment [1]; -8.35% in experiment [2]; 13.4% in experiment [3]; -17.8% in experiment [4]; -9.55% in experiment [5]; -11.9% in experiment [6].
On to `CC(Cl)[N+](=O)[O-]` (stereo not given), for which the growth inhibition in experiment [1] was 15.4%; in experiment [2] it was -10.2%; in experiment [3] it was 2.55%; in experiment [4], 16.9%; in experiment [5], 9%; in experiment [6], 1.9%.
As to `CCCCCCCCCCNP(=S)(NCCCCCCCCCC)c1ccccc1`, the growth inhibition was 26.8% in experiment [1]; 4.7% in experiment [2]; 27.9% in experiment [3]; -19.8% in experiment [4]; -14.8% in experiment [5]; 2.6% in experiment [6].
Take `NC(=O)C1(Cl)CCCCC1`: the growth inhibition in experiment [1] was -11.8%; in experiment [2], -22.8%; in experiment [3], -20.8%; in experiment [4] it was -11.2%; in experiment [5], -6.1%; in experiment [6], -6.25%.
Turning to `CCCCOP(=O)(OCCCC)Oc1cccc([N+](=O)[O-])c1`, the growth inhibition in experiment [1] is 6.6%; in experiment [2], 46.1%; in experiment [3], 18.9%; in experiment [4], 28.2%; in experiment [5], 42.3%; in experiment [6], 14.5%.
Consider `Cc1nc2cccc(F)c2c(=O)n1-c1nnc(C2CC2)s1`, for which the growth inhibition in experiment [1] is -28.6%; in experiment [2] it was -23.5%; in experiment [3], -20.2%; in experiment [4], 13.5%; in experiment [5], -41.2%; in experiment [6], -9.05%.
In the case of `Cn1c(O)c(C=N)c(=O)n(C)c1=O`, the growth inhibition was 15.1% in experiment [1]; 5.4% in experiment [2]; -2.6% in experiment [3]; 7.45% in experiment [4]; 0.8% in experiment [5]; 4.7% in experiment [6].
`CCOP(=O)(OCC)/C(C#N)=C/c1cn(C)cn1`: the growth inhibition in experiment [1] was -3.35%; in experiment [2] it was 1.95%; in experiment [3] it was -5.95%; in experiment [4] it was -16.1%; in experiment [5], -4.65%; in experiment [6] it was -21.8%.
Turning to `Nc1cc(C(=O)O)ccc1O.[Cl][Sn][Cl]`, the growth inhibition is 2.2% in experiment [1]; -4.15% in experiment [2]; -6.4% in experiment [3]; -45.8% in experiment [4]; -1.65% in experiment [5]; -19.4% in experiment [6].
As to `CNC(C)Cc1ccccc1OC` (stereo not given) (tested in a mixture with another compound), the growth inhibition is -14.8% in experiment [1]; 1.9% in experiment [2]; 4.15% in experiment [3]; -35.9% in experiment [4]; 9.55% in experiment [5]; -7.7% in experiment [6].
In the case of `CCN(CCCl)c1cc(C(=O)NCCCN(C)CCCNC(=O)c2cc(N(CC)CCCl)c([N+](=O)[O-])cc2[N+](=O)[O-])c([N+](=O)[O-])cc1[N+](=O)[O-]`, the growth inhibition is -4.75% in experiment [1]; -2.9% in experiment [2]; -17% in experiment [3]; -4.05% in experiment [4]; -2.2% in experiment [5]; -9% in experiment [6].
For the compound `COC(=O)C1C(c2ccc(-c3ccccc3)cc2)N1C1CCCCC1` (stereo not given), the growth inhibition is 7.7% in experiment [1]; 19.8% in experiment [2]; 2.9% in experiment [3]; -2.05% in experiment [4]; -4% in experiment [5]; 1.85% in experiment [6].

The values above are taken from PubChem BioAssay (NCI).
